Results reported in the supplement of paper PMC10811239.

What was measured:
[1] = tested on: LEGO organoid PTCC (PTEN-/-; TP53-/-; CDKN2A-/-; CDKN2B-/-); assay: bioluminescence (viable cell) signal fold change after vs before treatment, normalised to DMSO (ratio); higher = more tumour cell growth / less inhibition; settings: 10 µM; treatment time 6 days
Description: (§1)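 Luc2-labelled iPSC-derived glioblastoma-like organoids (LEGOs, genotypes PT = PTEN-/-;TP53-/-, PTCC = plus CDKN2A/B-/-, PTN = plus NF1-/-) were treated with 10 uM drug for 6 days (applied every other day) at 37 C. Bioluminescence imaging was done before treatment and 2 days after the last dose. BLI signals were normalised to the DMSO control on the same day and then to the pre-treatment signal (N=3).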

[2] = tested on: LEGO organoid PTN (PTEN-/-; TP53-/-; NF1-/-); assay: as above; settings: 10 µM; treatment time 6 days
Description: as §1

SMILES	bioluminescence [1]	bioluminescence [2]
O.O.O.O.O.O.O.O=C1CN(/N=C/c2ccc(-c3ccc([N+](=O)[O-])cc3)o2)C(=O)[N-]1.O=C1CN(/N=C/c2ccc(-c3ccc([N+](=O)[O-])cc3)o2)C(=O)[N-]1.[Na+].[Na+] [Dantrolene sodium hemiheptahydrate]	2.4	2.84
CCC(C)n1ncn(-c2ccc(N3CCN(c4ccc(OC[C@H]5CO[C@](Cn6cncn6)(c6ccc(Cl)cc6Cl)O5)cc4)CC3)cc2)c1=O (stereo partly specified) [Itraconazole]	0.596	1.31
OC(Cn1cncn1)(Cn1cncn1)c1ccc(F)cc1F [Fluconazole]	0.967	1.54
Nc1nc(=O)c2c(CCc3ccc(C(=O)N[C@@H](CCC(=O)[O-])C(=O)[O-])cc3)c[nH]c2[nH]1.Nc1nc(=O)c2c(CCc3ccc(C(=O)N[C@@H](CCC(=O)[O-])C(=O)[O-])cc3)c[nH]c2[nH]1.O.O.O.O.O.[Na+].[Na+].[Na+].[Na+] [Pemetrexed Disodium Hydrate]	0.95	1.05
Cc1nc2n(c(=O)c1CCN1CCC(c3noc4cc(F)ccc34)CC1)CCCC2 [Risperidal]	1.93	1.31
CSCC[C@@H](N)C(=O)O [Methionine]	0.816	1.35
CCCc1nc(C)c2c(=O)[nH]c(-c3cc(S(=O)(=O)N4CCN(CC)CC4)ccc3OCC)nn12 [Vardenafil]	1.16	1.29
CN(C)CCCN1c2ccccc2CCc2ccc(Cl)cc21.Cl [Clomipramine hydrochloride]	0.71	1.5
C[C@@H]1C[C@H]2[C@@H]3CCC4=CC(=O)C=C[C@]4(C)[C@@]3(F)[C@@H](O)C[C@]2(C)[C@@]1(O)C(=O)CO [Dexamethasone]	1.28	1.71
CCc1nn(CCCN2CCN(c3cccc(Cl)c3)CC2)c(=O)n1CCOc1ccccc1.Cl [Nefazodone hydrochloride]	1.12	0.52
CC1=C(CC(=O)O)c2cc(F)ccc2/C1=C\c1ccc(S(C)=O)cc1 (stereo unspecified) [Sulindac]	1.38	1.47
NCCS(=O)(=O)O [Taurine]	0.71	0.673
CCC(=O)NCC[C@@H]1CCc2ccc3c(c21)CCO3 [Ramelteon]	1.56	2.06
CCCCCCCCc1ccc(CCC(N)(CO)CO)cc1.Cl [Fingolimod hydrochloride]	1.07	0.473
CC[C@]1(O)C[C@H]2C[N@](CCc3c([nH]c4ccccc34)[C@@](C(=O)OC)(c3cc4c(cc3OC)N(C=O)[C@H]3[C@@](O)(C(=O)OC)[C@H](OC(C)=O)[C@]5(CC)C=CCN6CC[C@]43[C@@H]65)C2)C1.O=S(=O)(O)O [Vincristine sulfate]	2.47	0.8
CC(C)NCC(O)COc1cccc2ccccc12.Cl (stereo unspecified) [Propranolol hydrochloride]	0.672	1.25
C#CCN[C@@H]1CCc2ccccc21 [Rasagiline]	1.19	0.976
N[C@@H]1CONC1=O [D-Cycloserine]	1.11	1.69
CC(=O)[C@H]1CC[C@H]2[C@@H]3CCC4=CC(=O)CC[C@]4(C)[C@H]3CC[C@]12C [Progesterone]	0.682	1.12
Nc1nc2c(ncn2COCCO)c(=O)[nH]1 [Aciclovir]	2.16	4.45
Nc1nnc(-c2cccc(Cl)c2Cl)c(N)n1 [Lamotrigine]	2.24	0.446
CO/N=C(\C(=O)N[C@@H]1C(=O)N2C(C(=O)[O-])=C(C[N+]3(C)CCCC3)CS[C@H]12)c1csc(N)n1.Cl.Cl.O [Cefepime Dihydrochloride Monohydrate]	0.833	1.59
Cc1ncc([N+](=O)[O-])n1CCO [Metronidazole]	0.966	1.56
Cc1cc(NS(=O)(=O)c2ccc(N)cc2)no1 [Sulfamethoxazole]	1.56	1.8
COc1cc2c(cc1OC)C(=O)C(CC1CCN(Cc3ccccc3)CC1)C2.Cl (stereo unspecified) [Donepezil HCl]	0.812	0.746
Cc1cccc(N(C)C(=S)Oc2ccc3ccccc3c2)c1 [Tolnaftate]	0.931	1.31
CCCN(CCC)S(=O)(=O)c1ccc(C(=O)O)cc1 [Probenecid]	1.41	1.62
COc1cc2c(Nc3ccc(Br)cc3F)ncnc2cc1OCC1CCN(C)CC1 [Vandetanib]	0.918	0.168
